The sample as a whole holds a higher share of hits than the screen did.
IL-1B inflam inh = qHTS for Inhibitors of Inflammasome Signaling: IL-1-beta AlphaLISA Primary Screen. THP-1 LPS/ATP IL-1B secretion, AlphaLISA, 16 h; active compounds read low. activity change, % at 57.5 µM. 360,000 tested, 4.7% active; in the data active means activity change below about -50%; inconclusive means mostly about -30% to -49%
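Secreted IL-1B measured by AlphaLISA bead assay after 16 h compound exposure of THP-1 cells; compounds (final up to 57.5 uM) added 1 h before LPS (250 ng/mL) and ATP (1.25 mM) stimulation; lower signal means less secretion.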
HT1080-NT tox = qHTS for induction of synthetic lethality in tumor cells producing 2HG: qHTS for the HT-1080-NT fibrosarcoma cell line | HT-1080-NT fibrosarcoma viability, CellTiter-Glo ATP luminescence, 48 h | Potency, µM (titrated, usually from 46.1 µM), without a hit: at the top dose activity, negative = less viability, most hits filed as cytotoxic | 360,000 tested, 1.6% active | AID 686970, 2013;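 further: NT is the 2HG producing partner of a matched IDH1 knockdown line; potency means the concentration at half of the fitted maximal effect; 0% = DMSO-treated cells and -100% = media-only wells without cells; nearly all actives have a fitted effect of over 55% in size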
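HT-1080-NT; 750 cells/well; 5% FBS RPMI; 48 h compound, 37 degrees C; CellTiter-Glo luminescence; curve fitting and curve-class assignment.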
HT1080 IDH1KD tx = qHTS for induction of synthetic lethality in tumor cells producing 2HG: qHTS for the HT-1080-IDH1KD cell line | Potency, µM (titrated, usually from 46.1 µM), without a hit: at the highest dose activity, negative = toxicity, most hits filed as cytotoxic | 360,000 tested, 2% active | AID 686971, 2013 | HT-1080 IDH1 knockdown viability, ATP luminescence, 48 h;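 further: potency means the concentration at half of the fitted maximal effect; 0% = DMSO wells and -100% = cell-free medium wells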
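Viability of IDH1-knockdown HT-1080 fibrosarcoma cells was assessed by CellTiter-Glo after 48 h at 37 °C with titrated compound; concentration-effect curves were classified by fit quality and response size.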
TDP1 cell noCPT = qHTS for Inhibitors of human tyrosyl-DNA phosphodiesterase 1 (TDP1): qHTS in cells in absence of CPT; 420,000 tested, 15% active; DT40 Tdp1-/- hTDP1 cells, no CPT, ATP luminescence, 48 h; Potency, µM (series often up to 46.2 µM), inactives show top-dose activity change, negative = growth inhibition, usual class: inhibitors; further: potency means the concentration at half of the fitted maximal effect; nearly all actives have a fitted effect of over 55% in size
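Compound effects on proliferation are scored in DT40 Tdp1-/-;hTDP1 cells in the absence of CPT. ATP levels (CellTiter-Glo luminescence) are recorded after a ≥48 hr, 37 °C incubation.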
DT40 TDP1 CPT = qHTS for Inhibitors of human tyrosyl-DNA phosphodiesterase 1 (TDP1): qHTS in cells in presence of CPT; 420,000 tested, 12% active; AID 686979, 2013; Potency, µM (doses to about 46.2 µM), for the others: at the highest dose activity change, negative = growth inhibition, most hits filed as inhibitors; chicken DT40 Tdp1-/-;hTDP1 cells + 20 nM CPT, ATP luminescence, 48 h; further: potency means the concentration at half of the fitted maximal effect; nearly all actives have a fitted effect of over 55% in size
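Chicken DT40 Tdp1-/- cells complemented with human TDP1, 400 cells/well, exposed to compounds plus 20 nM camptothecin for at least 48 h at 37 C; viability read as ATP content by CellTiter-Glo luminescence.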
12-LOX inh = Primary qHTS assay for inhibitors of human arachidonate 12S-lipoxygenase (ALOX12): Round 2 | Polyunsaturated fatty acid lipoxygenase ALOX12 (Homo sapiens), P18054 | purified 12hLO, xylenol orange hydroperoxide absorbance | Potency, µM (top dose mostly 108 µM), inactives show top-dose activity change, negative = inhibition, actives largely listed as inhibitors | 580,000 tested, 1.1% active | AID 1671190, 2021; further: potency means the concentration at half of the fitted maximal effect
Target sequence (P18054 whole entry, looked up): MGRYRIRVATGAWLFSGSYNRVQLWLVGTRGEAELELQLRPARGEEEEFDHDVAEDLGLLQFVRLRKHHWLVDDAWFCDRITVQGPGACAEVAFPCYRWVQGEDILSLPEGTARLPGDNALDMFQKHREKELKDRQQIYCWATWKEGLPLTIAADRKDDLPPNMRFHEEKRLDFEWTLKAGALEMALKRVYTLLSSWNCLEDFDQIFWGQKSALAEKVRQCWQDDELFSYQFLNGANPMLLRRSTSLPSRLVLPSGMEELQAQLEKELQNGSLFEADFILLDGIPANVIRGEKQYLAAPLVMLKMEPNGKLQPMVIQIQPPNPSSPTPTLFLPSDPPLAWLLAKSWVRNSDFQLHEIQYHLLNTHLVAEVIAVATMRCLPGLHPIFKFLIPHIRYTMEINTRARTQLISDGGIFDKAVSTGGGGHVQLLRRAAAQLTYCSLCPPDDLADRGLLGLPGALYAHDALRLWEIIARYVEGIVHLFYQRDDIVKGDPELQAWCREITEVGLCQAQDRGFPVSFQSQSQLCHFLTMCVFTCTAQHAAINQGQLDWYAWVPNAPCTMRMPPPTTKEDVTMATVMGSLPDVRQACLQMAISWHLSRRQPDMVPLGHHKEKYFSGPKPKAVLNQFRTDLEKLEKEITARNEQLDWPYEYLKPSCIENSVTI
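Hydroperoxide product was detected by ferrous iron/xylenol orange as the 573 to 405 nm absorbance ratio. Arachidonic acid at 40 uM (final) was turned over for 30 min at room temperature by 150 nM human 12hLO, pH 7.0 Hepes buffer, after 15 min compound preincubation.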
Active calls of the source: *; ? = inconclusive; · = no result shown; [ ] = remark or other dose. Unless noted, the call rests on the fitted dose curve; in most records, active means well fitted curve in the direction sought with a large enough effect; inconclusive means small, poorly fitted or top-dose-only effect, or another doubt; inactive means no such curve, though single readings can be large; an effect the other way counts as inactive or inconclusive. Unless noted, on the % scale 0 is the no-effect control and ±100 the full control effect.

SMILES | IL-1B inflam inh | HT1080-NT tox | HT1080 IDH1KD tx | TDP1 cell noCPT | DT40 TDP1 CPT | 12-LOX inh
CN(c1ccc(C(=O)N2CCCCC2)cc1)S(=O)(=O)c1cccs1 | 0 | -8% | -13% | ? | ? | 0%
COC(=O)c1ccccc1NC(=O)Cn1cnc2c(cnn2-c2ccc(C)c(C)c2)c1=O | 2 | 5% | 4% | -21% | -17% | ·
O=C(NCc1cccnc1)c1ccc(Cl)c(Cl)c1 | 17 | -3% | 2% | 14% | 23% | 0%
CCSc1ncc(Cl)c(C(=O)Nc2ccc(S(=O)(=O)N3CCCCC3CC)cc2)n1 (centres undefined) | · | · | · | 6.5µM* | 10µM* | -22%
C=CCn1c(-c2cccn(Cc3ccc(Cl)cc3Cl)c2=O)n[nH]c1=S | 8 | ? | ? | -8% | -27% | 45µM*
COc1cccc(CNC(=O)CN2C(=O)NC3(CCOCC3)C2=O)c1OC | · | · | · | · | · | 8%
Cc1ccc(-n2cc3c(-c4cccc(Br)c4)nnc(C)c3n2)cc1 | -23 | 2% | -2% | ? | 26µM* | 0%
CCc1ccc(/C(C)=N/NC(=O)c2ccccn2)cc1 | 0 | -12% | 1% | 4% | -3% | -3%
COC(=O)c1[nH]c2ccc(F)cc2c1C=O | · | · | · | · | · | -28%
CCOc1ccc2nc(NC(=O)c3cccc(-c4cc5ccccc5oc4=O)c3)sc2c1 | -20 | 13µM* | 16µM* | 23µM* | ? | ?
CSCCC(NC(=O)C1CCC(C)CC1)C(=O)Nc1ccc2c(c1)OCO2 (centres undefined) | · | · | · | · | · | -22%
Nc1[nH]c2cc([N+](=O)[O-])ccc2c1-c1ccccn1 | -11 | -11% | ? | ? | 15µM* | ?
CCN(CC)CC(O)CNc1ccnc2c(Cl)ccc(Cl)c12 (centres undefined) | -66* | 1% | -18% | -6% | 6% | -14%
NC(=Nc1nc(-c2ccccn2)cc2ccccc12)c1ccccn1 | 54 | -14% | ? | 0.018µM* | 0.015µM* | ?
O=C(N[C@@H]1CN(Cc2ccc(F)cc2F)C[C@H]1CO)c1ccccc1 | · | · | · | · | · | 28µM*
CC1CC(C)CN(C(=O)C2CCC(CNS(=O)(=O)c3ccccc3)CC2)C1 (centres undefined) | 10 | -11% | -2% | 29µM* | ? | 22%
COc1cccc(C2C(C(=O)Nc3ccccc3)=C(C)Nc3nc(SC)nn32)c1OC (centres undefined) | · | · | · | · | · | -22%
O=C(Cc1ccc(Cl)cc1Cl)Nc1cccc(S(=O)(=O)Nc2ccccc2F)c1 | -102* | 0% | -26% | 23µM* | 15µM* | ?
COc1ccc(C)cc1NC(=O)CCc1c(C)nn(-c2ccc(N3CCCCC3)nn2)c1C | ? | -18% | -5% | 26µM* | ? | 15%
Cc1cc(C(=O)N2CCC(Cc3nc(-c4ccccc4)n[nH]3)C2)n(C)n1 (centres undefined) | · | · | · | · | · | 38%
COc1ccc(-c2[nH]ncc2-c2ccc(Cl)cc2)c(O)c1 | -1 | ? | ? | ? | -24% | 52%
COc1ccc(N(CC(=O)NC2CCCC2)C(=O)Cn2nnc(-c3ccc(OC)c(OC)c3)n2)cc1 | -1 | 0% | 5% | -17% | 1% | -5%
CC1CCN(S(=O)(=O)c2ccc3c(c2)N(CC(=O)O)C(=O)CO3)CC1 | · | · | · | 16µM* | 15µM* | -13%
Cc1c(CCOC(=O)CC23CC4CC(CC(C4)C2)C3)sc[n+]1Cc1ccccc1 | ? | ? | ? | 1.8µM* | 2.1µM* | -20%
CC1(C)CC(NC(=O)C2CCC2)CC(C)(CNC(=O)C2CCC2)C1 (centres undefined) | · | · | · | · | · | -15%
SMILES | IL-1B inflam inh | HT1080-NT tox | HT1080 IDH1KD tx | TDP1 cell noCPT | DT40 TDP1 CPT | 12-LOX inh
C[C@H](NC(=O)c1[nH]cnc1C(=O)Nc1ccccc1F)c1ccccc1 | 30 | -14% | -7% | 16µM* | ? | 16%
O=C(OCC(=O)N(Cc1ccccc1)C1CCS(=O)(=O)C1)c1n[nH]c2ccccc12 (centres undefined) | · | · | · | · | · | -60%
CCn1c(C)c(C)c2cc(C(=O)NCc3ccc(F)cc3)ccc21 | · | · | · | ? | ? | -23%
O=C(NCC1CCCCC1)C1(CCO)CCN(c2ncccn2)C1 (centres undefined) | · | · | · | · | · | 11%
COCCNC(=O)c1ccc2c(c1)N(C)C(CC(=O)NCC(C)(C)C)CO2 (centres undefined) | · | · | · | · | · | -1%
C=CCNC(=O)[C@@H]1Cc2cn(CC3CC3)c3cccc(c23)[C@H](CC(C)C)N1 | · | · | · | · | · | 19%[176 µM]
Cc1cc(C)n(CC(C)NCc2cn[nH]c2-c2cccc3ccccc23)n1 (centres undefined) | -10 | 1% | -9% | 18µM* | ? | 8%
Nc1c(C(=O)Nc2ccccc2F)sc2nc(-c3cccnc3)ccc12 | -10 | ? | 13µM* | ? | 0% | ?
O=[N+]([O-])c1cccc(-c2ccc(SCc3cccnc3)nn2)c1 | -80* | -22% | ? | ? | ? | ?
ON=C(c1ccccc1)c1ccc2c3c(cccc13)CC2 | 32 | -11% | -14% | 18µM* | ? | 1%
O=C1C(Nc2ccccc2)=CC(=O)c2ncccc21 | · | · | · | 1.1µM* | 1µM* | 11%[176 µM]
N#Cc1cc(C#N)c(N2CCN(c3ccccn3)CC2)nc1N | 31 | 7% | 2% | 22µM* | ? | 16%
COc1cccc(-n2c(SCC(=O)N3CCCc4ccccc43)nc3c([nH]c4ccccc43)c2=O)c1 | · | · | · | ? | ? | -5%
COc1cccc(Cn2c(=O)n(-c3cc(C)cc(C)c3)c(=O)c3oc4ccccc4c32)c1 | · | · | · | 16µM* | ? | 9%
